Article PMC7862700, “An all-to-all approach to the identification of sequence-specific readers for epigenetic DNA modifications on cytosine”

Columns and labels:
Assay in all cases: DAPPL (digital affinity profiling via proximity ligation, sequencing); 10 mM Tris-HCl pH 7.5, 50 mM NaCl, 1 mM DTT, 4% glycerol, room temperature, 30 min; GST-TFs on glutathione beads, 16-mer random dsDNA library, 0.1% formaldehyde crosslink after washing; high values mean tight binding
Settings in all cases: protein: recombinant; tags: N-terminal GST; dsDNA, one strand shown
FLI1 = molecular target: T1, FLI1 (Homo sapiens, UniProt Q01543 1-452)
T1 sequence: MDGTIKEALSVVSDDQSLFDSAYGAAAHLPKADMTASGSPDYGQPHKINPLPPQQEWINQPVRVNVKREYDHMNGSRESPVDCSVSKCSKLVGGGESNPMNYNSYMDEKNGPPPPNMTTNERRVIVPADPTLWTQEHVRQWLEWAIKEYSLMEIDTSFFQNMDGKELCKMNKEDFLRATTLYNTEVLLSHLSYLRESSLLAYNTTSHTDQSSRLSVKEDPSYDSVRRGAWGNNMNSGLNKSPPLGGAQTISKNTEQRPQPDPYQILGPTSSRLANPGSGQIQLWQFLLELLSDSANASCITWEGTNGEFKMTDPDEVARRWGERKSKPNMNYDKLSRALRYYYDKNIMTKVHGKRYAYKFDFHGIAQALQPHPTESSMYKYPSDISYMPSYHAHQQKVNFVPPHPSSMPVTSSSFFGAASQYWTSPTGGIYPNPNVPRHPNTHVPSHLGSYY
Summary of the method: (§1)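 Human transcription factors carrying a GST fusion were produced in yeast, bound to glutathione beads, tagged with DNA barcodes and pooled together with a tag-only sample. Each pool was held with 200 nmole of a random double-stranded 16-mer DNA library in Tris/NaCl/DTT/glycerol buffer for 30 min at room temperature, then washed, crosslinked in 0.1% formaldehyde, proximity-ligated with BsaI/T4 ligase (1 h, 37 °C), PCR-amplified and sequenced on an Illumina NextSeq500. Binding signal is the read frequency of each hexamer for a given factor divided by its frequency in the tag-only sample.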

ERG = molecular target: T2, ERG (Homo sapiens, UniProt P11308 1-479)
T2 sequence: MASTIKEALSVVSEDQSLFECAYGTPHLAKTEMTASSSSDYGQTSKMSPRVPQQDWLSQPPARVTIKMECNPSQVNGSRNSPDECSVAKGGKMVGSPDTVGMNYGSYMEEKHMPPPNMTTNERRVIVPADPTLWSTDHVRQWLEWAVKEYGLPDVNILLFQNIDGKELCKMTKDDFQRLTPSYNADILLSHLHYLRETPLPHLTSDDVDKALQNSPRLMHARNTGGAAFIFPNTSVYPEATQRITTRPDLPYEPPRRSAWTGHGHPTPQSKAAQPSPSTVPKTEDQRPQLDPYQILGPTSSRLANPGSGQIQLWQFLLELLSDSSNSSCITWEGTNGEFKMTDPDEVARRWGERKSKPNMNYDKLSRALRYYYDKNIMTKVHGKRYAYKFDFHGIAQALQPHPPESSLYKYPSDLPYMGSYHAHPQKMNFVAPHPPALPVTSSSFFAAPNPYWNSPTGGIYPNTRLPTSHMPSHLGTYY
Summary of the method: as §1

SPI1 = SPI1 (Homo sapiens, UniProt P17947 1-270)
Summary of the method: as §1

SPIB = SPIB (Homo sapiens, UniProt Q01892 1-262)
Sequence of SPIB (Q01892 whole entry): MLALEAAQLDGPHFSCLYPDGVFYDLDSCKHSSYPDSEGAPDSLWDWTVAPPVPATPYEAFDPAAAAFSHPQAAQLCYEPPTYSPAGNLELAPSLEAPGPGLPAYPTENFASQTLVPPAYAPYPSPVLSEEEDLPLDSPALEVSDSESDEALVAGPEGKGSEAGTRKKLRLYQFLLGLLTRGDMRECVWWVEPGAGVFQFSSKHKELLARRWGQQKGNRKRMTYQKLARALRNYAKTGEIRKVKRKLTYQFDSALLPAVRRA
Summary of the method: as §1

ELK3 = molecular target: T3, ELK3 (Homo sapiens, UniProt P41970 1-407)
T3 sequence: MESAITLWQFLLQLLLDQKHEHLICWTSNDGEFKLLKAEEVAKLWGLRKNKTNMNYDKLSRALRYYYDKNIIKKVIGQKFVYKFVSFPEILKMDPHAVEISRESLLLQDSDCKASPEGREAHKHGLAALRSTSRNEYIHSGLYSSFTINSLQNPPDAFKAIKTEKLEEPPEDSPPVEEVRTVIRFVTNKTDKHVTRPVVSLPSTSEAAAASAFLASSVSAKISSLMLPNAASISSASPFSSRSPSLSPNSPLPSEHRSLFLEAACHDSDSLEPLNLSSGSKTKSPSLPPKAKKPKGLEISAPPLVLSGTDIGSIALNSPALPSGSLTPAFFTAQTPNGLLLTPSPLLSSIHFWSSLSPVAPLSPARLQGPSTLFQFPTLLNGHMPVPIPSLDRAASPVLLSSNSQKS
Summary of the method: as §1

FEV = molecular target: T4, FEV (Homo sapiens, UniProt Q99581 1-238)
T4 sequence: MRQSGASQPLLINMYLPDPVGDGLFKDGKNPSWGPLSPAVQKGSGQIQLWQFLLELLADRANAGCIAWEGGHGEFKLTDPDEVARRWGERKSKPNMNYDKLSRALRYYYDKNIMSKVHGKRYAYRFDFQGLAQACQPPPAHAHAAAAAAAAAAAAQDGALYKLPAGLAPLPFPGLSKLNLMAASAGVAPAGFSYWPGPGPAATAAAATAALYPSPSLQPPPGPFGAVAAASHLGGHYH
Summary of the method: as §1

ETV5 = ETV5 (Homo sapiens, UniProt P41161 1-510)
Sequence of ETV5 (P41161 whole entry): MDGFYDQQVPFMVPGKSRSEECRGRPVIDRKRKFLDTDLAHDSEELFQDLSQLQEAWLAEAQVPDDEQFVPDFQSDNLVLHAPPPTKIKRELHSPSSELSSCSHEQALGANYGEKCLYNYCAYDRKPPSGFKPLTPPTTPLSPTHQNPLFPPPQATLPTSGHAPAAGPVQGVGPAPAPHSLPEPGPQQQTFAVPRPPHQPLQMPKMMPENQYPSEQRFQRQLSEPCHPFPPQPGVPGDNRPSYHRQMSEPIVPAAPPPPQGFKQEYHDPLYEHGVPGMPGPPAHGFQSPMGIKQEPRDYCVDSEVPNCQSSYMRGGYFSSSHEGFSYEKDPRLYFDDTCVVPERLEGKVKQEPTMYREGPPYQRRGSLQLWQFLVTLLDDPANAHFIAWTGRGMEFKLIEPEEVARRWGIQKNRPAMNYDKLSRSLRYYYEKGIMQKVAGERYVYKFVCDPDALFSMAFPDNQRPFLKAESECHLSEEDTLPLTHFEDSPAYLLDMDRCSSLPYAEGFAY
Summary of the method: as §1

SPIC = molecular target: T5, SPIC (Homo sapiens, UniProt Q8N5J4 1-248)
T5 sequence: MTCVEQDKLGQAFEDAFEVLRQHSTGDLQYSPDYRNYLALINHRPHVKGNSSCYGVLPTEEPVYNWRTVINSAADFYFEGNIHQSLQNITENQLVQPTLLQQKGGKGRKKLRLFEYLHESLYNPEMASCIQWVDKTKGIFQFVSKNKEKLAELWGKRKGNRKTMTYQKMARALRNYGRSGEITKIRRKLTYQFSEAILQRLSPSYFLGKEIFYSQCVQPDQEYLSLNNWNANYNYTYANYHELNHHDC
Summary of the method: as §1

ELF4 = ELF4 (Homo sapiens, UniProt Q99607 1-663)
Sequence of ELF4 (Q99607 whole entry): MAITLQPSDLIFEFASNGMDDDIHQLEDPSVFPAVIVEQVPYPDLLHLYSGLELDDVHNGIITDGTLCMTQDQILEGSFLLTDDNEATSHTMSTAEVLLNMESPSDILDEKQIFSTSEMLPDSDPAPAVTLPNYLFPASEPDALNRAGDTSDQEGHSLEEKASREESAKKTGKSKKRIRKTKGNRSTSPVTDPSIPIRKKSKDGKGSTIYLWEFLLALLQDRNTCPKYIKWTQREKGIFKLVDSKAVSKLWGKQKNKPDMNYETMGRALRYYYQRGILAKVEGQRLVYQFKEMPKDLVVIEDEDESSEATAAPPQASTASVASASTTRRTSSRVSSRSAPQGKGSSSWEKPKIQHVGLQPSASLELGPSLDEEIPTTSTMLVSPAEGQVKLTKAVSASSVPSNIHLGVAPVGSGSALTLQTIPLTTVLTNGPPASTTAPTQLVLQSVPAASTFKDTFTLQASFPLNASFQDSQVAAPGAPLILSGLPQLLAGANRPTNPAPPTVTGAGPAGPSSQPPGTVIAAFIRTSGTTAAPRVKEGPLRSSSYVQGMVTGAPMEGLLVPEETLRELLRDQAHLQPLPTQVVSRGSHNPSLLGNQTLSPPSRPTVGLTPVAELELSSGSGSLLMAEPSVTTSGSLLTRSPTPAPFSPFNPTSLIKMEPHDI
Summary of the method: as §1

ETV1 = ETV1 (Homo sapiens, UniProt P50549 1-477)
Sequence of ETV1 (P50549 whole entry): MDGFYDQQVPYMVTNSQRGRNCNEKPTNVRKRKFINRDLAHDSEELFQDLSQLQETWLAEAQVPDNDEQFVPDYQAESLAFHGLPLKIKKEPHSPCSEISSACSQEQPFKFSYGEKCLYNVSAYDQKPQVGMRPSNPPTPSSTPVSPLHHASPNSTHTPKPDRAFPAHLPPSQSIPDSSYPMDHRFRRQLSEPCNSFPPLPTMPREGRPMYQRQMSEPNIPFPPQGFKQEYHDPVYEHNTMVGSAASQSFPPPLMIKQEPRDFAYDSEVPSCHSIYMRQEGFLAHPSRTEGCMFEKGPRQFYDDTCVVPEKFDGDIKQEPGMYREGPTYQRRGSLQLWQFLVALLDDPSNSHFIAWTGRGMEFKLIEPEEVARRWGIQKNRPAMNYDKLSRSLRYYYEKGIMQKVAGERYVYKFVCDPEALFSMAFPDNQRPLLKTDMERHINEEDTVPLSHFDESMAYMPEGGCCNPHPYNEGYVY
Summary of the method: as §1

ETV3L = molecular target: T6, ETV3L (Homo sapiens, UniProt Q6ZN32 1-361)
T6 sequence: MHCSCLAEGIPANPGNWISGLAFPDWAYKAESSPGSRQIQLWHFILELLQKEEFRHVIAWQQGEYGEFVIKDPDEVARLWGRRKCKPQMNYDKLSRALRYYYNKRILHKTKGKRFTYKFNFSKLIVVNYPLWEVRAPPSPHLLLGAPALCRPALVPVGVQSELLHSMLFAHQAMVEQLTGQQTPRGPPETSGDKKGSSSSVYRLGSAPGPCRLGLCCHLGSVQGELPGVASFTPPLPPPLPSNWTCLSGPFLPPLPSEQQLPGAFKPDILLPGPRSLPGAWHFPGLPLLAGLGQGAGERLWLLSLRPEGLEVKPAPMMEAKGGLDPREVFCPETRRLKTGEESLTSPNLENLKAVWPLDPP
Summary of the method: as §1

ETV3 = molecular target: T7, ETV3 (Homo sapiens, UniProt P41162-2 1-143)
T7 sequence: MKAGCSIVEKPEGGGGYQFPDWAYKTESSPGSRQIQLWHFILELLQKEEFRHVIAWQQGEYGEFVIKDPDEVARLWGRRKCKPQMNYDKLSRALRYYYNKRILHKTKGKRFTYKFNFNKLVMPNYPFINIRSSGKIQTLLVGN
Summary of the method: as §1

ETV6 = ETV6 (Homo sapiens, UniProt P41212 1-452)
Sequence of ETV6 (P41212 whole entry): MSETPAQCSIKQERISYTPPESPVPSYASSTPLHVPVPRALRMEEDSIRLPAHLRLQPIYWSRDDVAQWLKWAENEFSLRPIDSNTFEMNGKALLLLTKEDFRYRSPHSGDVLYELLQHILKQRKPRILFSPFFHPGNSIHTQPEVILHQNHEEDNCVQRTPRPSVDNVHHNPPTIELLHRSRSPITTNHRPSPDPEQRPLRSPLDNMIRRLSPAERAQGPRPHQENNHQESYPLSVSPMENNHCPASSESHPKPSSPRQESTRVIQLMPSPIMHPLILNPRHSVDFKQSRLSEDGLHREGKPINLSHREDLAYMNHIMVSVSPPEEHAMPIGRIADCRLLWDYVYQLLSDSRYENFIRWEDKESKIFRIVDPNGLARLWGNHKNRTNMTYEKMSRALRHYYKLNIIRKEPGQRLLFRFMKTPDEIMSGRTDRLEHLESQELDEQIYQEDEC
Summary of the method: as §1

GABPA = molecular target: T8, GABPA (Homo sapiens, UniProt Q06546 1-454)
T8 sequence: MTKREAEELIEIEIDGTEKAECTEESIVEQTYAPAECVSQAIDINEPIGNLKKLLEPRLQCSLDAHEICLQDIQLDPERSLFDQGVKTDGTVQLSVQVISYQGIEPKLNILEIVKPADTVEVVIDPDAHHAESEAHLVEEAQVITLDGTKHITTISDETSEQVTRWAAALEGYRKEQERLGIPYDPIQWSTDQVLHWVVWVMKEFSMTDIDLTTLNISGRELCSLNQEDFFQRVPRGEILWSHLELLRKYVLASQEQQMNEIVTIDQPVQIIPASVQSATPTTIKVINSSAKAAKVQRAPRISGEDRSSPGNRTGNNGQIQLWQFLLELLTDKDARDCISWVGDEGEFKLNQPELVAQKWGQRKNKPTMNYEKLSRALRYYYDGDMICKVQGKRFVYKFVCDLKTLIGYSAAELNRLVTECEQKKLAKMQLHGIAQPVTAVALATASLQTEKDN
Summary of the method: as §1

EHF = molecular target: T9, EHF (Homo sapiens, UniProt Q9NZC4 1-300)
T9 sequence: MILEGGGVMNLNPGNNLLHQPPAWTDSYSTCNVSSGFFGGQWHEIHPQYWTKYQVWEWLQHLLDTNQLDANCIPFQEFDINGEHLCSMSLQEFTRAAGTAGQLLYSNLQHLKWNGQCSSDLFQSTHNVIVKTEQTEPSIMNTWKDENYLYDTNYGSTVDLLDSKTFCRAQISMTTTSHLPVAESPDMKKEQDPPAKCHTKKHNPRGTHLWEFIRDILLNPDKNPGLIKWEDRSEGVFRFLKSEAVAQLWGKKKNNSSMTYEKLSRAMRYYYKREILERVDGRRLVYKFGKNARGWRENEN
Summary of the method: as §1

ERF = molecular target: T10, ERF (Homo sapiens, UniProt P50548 1-548)
T10 sequence: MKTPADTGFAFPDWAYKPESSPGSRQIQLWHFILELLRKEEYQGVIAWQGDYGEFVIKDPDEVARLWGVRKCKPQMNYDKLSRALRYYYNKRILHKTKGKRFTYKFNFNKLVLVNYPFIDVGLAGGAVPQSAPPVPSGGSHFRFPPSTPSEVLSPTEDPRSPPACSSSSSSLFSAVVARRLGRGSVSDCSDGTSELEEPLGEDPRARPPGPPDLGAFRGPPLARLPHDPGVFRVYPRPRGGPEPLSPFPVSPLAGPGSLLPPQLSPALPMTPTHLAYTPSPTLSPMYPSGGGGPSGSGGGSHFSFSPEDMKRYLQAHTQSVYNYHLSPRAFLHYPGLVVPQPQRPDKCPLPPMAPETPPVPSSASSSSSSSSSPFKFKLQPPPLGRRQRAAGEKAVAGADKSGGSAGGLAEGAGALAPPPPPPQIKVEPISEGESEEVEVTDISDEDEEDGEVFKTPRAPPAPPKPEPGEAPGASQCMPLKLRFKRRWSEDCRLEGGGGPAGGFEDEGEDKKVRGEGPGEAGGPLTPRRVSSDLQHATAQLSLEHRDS
Summary of the method: as §1

ETS2 = molecular target: T11, ETS2 (Homo sapiens, UniProt P15036 1-469)
T11 sequence: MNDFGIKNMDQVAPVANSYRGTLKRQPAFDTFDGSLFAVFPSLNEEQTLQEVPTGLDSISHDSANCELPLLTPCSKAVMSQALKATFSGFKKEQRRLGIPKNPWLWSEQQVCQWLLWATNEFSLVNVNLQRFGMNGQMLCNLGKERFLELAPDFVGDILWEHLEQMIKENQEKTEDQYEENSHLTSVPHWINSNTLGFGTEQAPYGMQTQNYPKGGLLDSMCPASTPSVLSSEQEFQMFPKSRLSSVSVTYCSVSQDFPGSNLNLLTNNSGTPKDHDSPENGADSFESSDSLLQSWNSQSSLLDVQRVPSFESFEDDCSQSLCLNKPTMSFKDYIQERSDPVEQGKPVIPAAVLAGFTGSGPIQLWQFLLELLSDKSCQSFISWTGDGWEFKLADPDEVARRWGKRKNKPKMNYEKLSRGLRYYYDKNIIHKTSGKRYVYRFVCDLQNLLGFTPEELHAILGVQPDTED
Summary of the method: as §1

SPDEF = molecular target: T12, SPDEF (Homo sapiens, UniProt O95238 1-335)
T12 sequence: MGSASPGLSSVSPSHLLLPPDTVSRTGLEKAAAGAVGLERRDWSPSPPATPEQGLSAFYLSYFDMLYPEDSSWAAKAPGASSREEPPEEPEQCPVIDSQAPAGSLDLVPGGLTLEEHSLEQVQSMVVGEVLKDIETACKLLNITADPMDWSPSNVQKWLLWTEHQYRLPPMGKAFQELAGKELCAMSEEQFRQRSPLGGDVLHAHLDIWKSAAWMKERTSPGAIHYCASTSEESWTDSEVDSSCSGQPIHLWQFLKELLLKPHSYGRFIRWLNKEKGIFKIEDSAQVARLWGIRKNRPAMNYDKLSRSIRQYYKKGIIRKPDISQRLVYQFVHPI
Summary of the method: as §1

| Sequence | binding signal (FLI1) | binding signal (ERG) | binding signal (SPI1) | binding signal (SPIB) | binding signal (ELK3) | binding signal (FEV) | binding signal (ETV5) | binding signal (SPIC) | binding signal (ELF4) | binding signal (ETV1) | binding signal (ETV3L) | binding signal (ETV3) | binding signal (ETV6) | binding signal (GABPA) | binding signal (EHF) | binding signal (ERF) | binding signal (ETS2) | binding signal (SPDEF) |
| --- | --- | --- | --- | --- | --- | --- | --- | --- | --- | --- | --- | --- | --- | --- | --- | --- | --- | --- |
| AGTGCC | 1.06 fold enrichment (6-mer frequency, TF over GST control) | 1.01 fold enrichment (6-mer frequency, TF over GST control) | 1.32 fold enrichment (6-mer frequency, TF over GST control) | 1.01 fold enrichment (6-mer frequency, TF over GST control) | 1.05 fold enrichment (6-mer frequency, TF over GST control) | 1.04 fold enrichment (6-mer frequency, TF over GST control) | 1.03 fold enrichment (6-mer frequency, TF over GST control) | 1.19 fold enrichment (6-mer frequency, TF over GST control) | 1.01 fold enrichment (6-mer frequency, TF over GST control) | 1.04 fold enrichment (6-mer frequency, TF over GST control) | 1.07 fold enrichment (6-mer frequency, TF over GST control) | 1.05 fold enrichment (6-mer frequency, TF over GST control) | 1.16 fold enrichment (6-mer frequency, TF over GST control) |  |  |  |  |  |
| GTAGTT | 1.1 fold enrichment (6-mer frequency, TF over GST control) | 1.01 fold enrichment (6-mer frequency, TF over GST control) | 1.01 fold enrichment (6-mer frequency, TF over GST control) |  |  |  | 1.04 fold enrichment (6-mer frequency, TF over GST control) | 1.05 fold enrichment (6-mer frequency, TF over GST control) |  |  | 1.01 fold enrichment (6-mer frequency, TF over GST control) |  | 1.08 fold enrichment (6-mer frequency, TF over GST control) | 1.05 fold enrichment (6-mer frequency, TF over GST control) | 1.07 fold enrichment (6-mer frequency, TF over GST control) | 1.07 fold enrichment (6-mer frequency, TF over GST control) | 1.02 fold enrichment (6-mer frequency, TF over GST control) | 1.05 fold enrichment (6-mer frequency, TF over GST control) |
| TTGGCG | 1.07 fold enrichment (6-mer frequency, TF over GST control) |  | 1.05 fold enrichment (6-mer frequency, TF over GST control) | 1.13 fold enrichment (6-mer frequency, TF over GST control) |  |  | 1.02 fold enrichment (6-mer frequency, TF over GST control) | 1.09 fold enrichment (6-mer frequency, TF over GST control) |  |  |  |  |  | 1.02 fold enrichment (6-mer frequency, TF over GST control) |  | 1.01 fold enrichment (6-mer frequency, TF over GST control) |  |  |
